Results from the supplement of paper PMC6658780.
Counter-ions that a name gives are not always drawn. ± gives the standard deviation of the averaged measurements.

system: Klebsiella pneumoniae KPC-119; experiment: percent growth inhibition of drug alone vs DMSO control; higher = more growth inhibition; details: antibiotic (0.125x MIC): none (0.1% DMSO); 7 µM

Row | SMILES | percent growth inhibition of drug alone
1 | CCn1cc(C(=O)O)c(=O)c2cc(F)c(N3CCNCC3)nc21 [Enoxacin] | 1.76 ± 1.6%
2 | CO/N=C(\C(=O)N[C@@H]1C(=O)N2C(C(=O)O)=C(C[N+]3(C)CCCC3)CS[C@H]12)c1csc(N)n1 [Cefepime hydrochloride] | 3.95 ± 2.2%
3 | C[C@@H]1CN(c2c(F)c(N)c3c(=O)c(C(=O)O)cn(C4CC4)c3c2F)C[C@H](C)N1 [Sparfloxacin] | 33.5 ± 3.3%
4 | COc1cccc2c1C(=O)c1c(O)c3c(c(O)c1C2=O)C[C@@](O)(C(C)=O)C[C@@H]3O[C@H]1C[C@H](N)[C@H](O)[C@H](C)O1 [Daunorubicin hydrochloride] | 5 ± 0.63%
5 | COC(=O)N/N=C/c1c[n+]([O-])c2ccccc2[n+]1[O-] [Carbadox] | 1.29 ± 2%
6 | C/C(=C\C(=O)OCCCCCCCCC(=O)O)C[C@@H]1OC[C@H](C[C@@H]2O[C@H]2[C@@H](C)[C@H](C)O)[C@@H](O)[C@H]1O [Mupirocin] | 1.64 ± 1.8%
7 | C=CC1=C(C(=O)O)N2C(=O)[C@@H](NC(=O)/C(=N\OCC(=O)O)c3csc(N)n3)[C@H]2SC1 [Cefixime] | 9.48 ± 2.4%
8 | O=C1NCCN1c1ncc([N+](=O)[O-])s1 [Niridazole] | 9.23 ± 8.8%
9 | CC1COc2c(N3CCN(C)CC3)c(F)cc3c(=O)c(C(=O)O)cn1c23 (configuration not stated) [Ofloxacin] | 47.1 ± 5%
10 | Nc1nc(/C(=C/CC(=O)O)C(=O)N[C@@H]2C(=O)N3C(C(=O)O)=CCS[C@H]23)cs1 [Ceftibuten] | 38.6 ± 4.3%
11 | CS(=O)(=O)c1ccc([C@@H](O)[C@@H](CF)NC(=O)C(Cl)Cl)cc1 [Florfenicol] | 32.2 ± 2%
12 | CN(C(=O)CN(CCO)CC(=O)N(C)C(C)(C)Cc1ccccc1)C(C)(C)Cc1ccccc1 [Oxethazaine] | -4 ± 0.52%
13 | Oc1c(I)cc(Cl)c2cccnc12 [Clioquinol] | 12.1 ± 5%
14 | NCC[C@H](O)C(=O)N[C@@H]1C[C@H](N)[C@@H](O[C@H]2O[C@H](CN)[C@@H](O)[C@H](O)[C@H]2O)[C@H](O)[C@H]1O[C@H]1O[C@H](CO)[C@@H](O)[C@H](N)[C@H]1O [Amikacin hydrate] | 3.37 ± 0.38%

same assay, conditions: antibiotic (0.125x MIC): none (0.1% DMSO); 20 µM

Row | SMILES | percent growth inhibition of drug alone
15 | CCn1cc(C(=O)O)c(=O)c2cc(F)c(N3CCNCC3)nc21 [Enoxacin] | 25.2 ± 4%
16 | C[C@@H]1CN(c2c(F)c(N)c3c(=O)c(C(=O)O)cn(C4CC4)c3c2F)C[C@H](C)N1 [Sparfloxacin] | 99.04 ± 0.49%
17 | COc1cccc2c1C(=O)c1c(O)c3c(c(O)c1C2=O)C[C@@](O)(C(C)=O)C[C@@H]3O[C@H]1C[C@H](N)[C@H](O)[C@H](C)O1 [Daunorubicin hydrochloride] | 5.26 ± 2.2%
18 | COC(=O)N/N=C/c1c[n+]([O-])c2ccccc2[n+]1[O-] [Carbadox] | 11 ± 1.9%
19 | C/C(=C\C(=O)OCCCCCCCCC(=O)O)C[C@@H]1OC[C@H](C[C@@H]2O[C@H]2[C@@H](C)[C@H](C)O)[C@@H](O)[C@H]1O [Mupirocin] | 6.42 ± 0.11%
20 | C=CC1=C(C(=O)O)N2C(=O)[C@@H](NC(=O)/C(=N\OCC(=O)O)c3csc(N)n3)[C@H]2SC1 [Cefixime] | 44.3 ± 4.2%
21 | O=C1NCCN1c1ncc([N+](=O)[O-])s1 [Niridazole] | 74.9 ± 13%
22 | CCCCC(CC)CNC(=N)NC(=N)NCCCCCCNC(=N)NC(=N)NCC(CC)CCCC (configuration not stated) [Alexidine dihydrochloride] | 99.76 ± 0.25%
23 | CC1COc2c(N3CCN(C)CC3)c(F)cc3c(=O)c(C(=O)O)cn1c23 (configuration not stated) [Ofloxacin] | 97.47 ± 0.25%
24 | CS(=O)(=O)c1ccc([C@@H](O)[C@@H](CF)NC(=O)C(Cl)Cl)cc1 [Florfenicol] | 96.46 ± 0.59%
25 | CN(C(=O)CN(CCO)CC(=O)N(C)C(C)(C)Cc1ccccc1)C(C)(C)Cc1ccccc1 [Oxethazaine] | -5.74 ± 4.4%
26 | Oc1c(I)cc(Cl)c2cccnc12 [Clioquinol] | 44.53 ± 0.32%
27 | NCC[C@H](O)C(=O)N[C@@H]1C[C@H](N)[C@@H](O[C@H]2O[C@H](CN)[C@@H](O)[C@H](O)[C@H]2O)[C@H](O)[C@H]1O[C@H]1O[C@H](CO)[C@@H](O)[C@H](N)[C@H]1O [Amikacin hydrate] | 39.8 ± 0.7%
